Test results reported in PubChem BioAssay.

Assay: small molecules captured by biotinylated probe aFGF10 – biochemical, small-molecule microarray, fluorescence 635/667, stem cell growth factor project, primary screen (AID 1071);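 also: score merges 667 nm spot intensity and signal to noise from triplicate slides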
Conditions: higher = more signal

Row | SMILES | composite z-score
1 | CC1CC/C=C\[C@H]2OC34C=CCN(c5ccc6ccccc6c5)C(=O)[C@H]3N(C(CO)C(C)C)C(=O)[C@@H]4C2C(=O)O1 (stereo not given in full) | -0.0104
2 | COCCOC(=O)N1C(=O)[C@@]2(c3cc(C#CCC(C(=O)OC)C(=O)OC)ccc31)[C@H](c1ccc(OCCO)cc1)N1[C@H](c3ccccc3)[C@H](c3ccccc3)OC(=O)[C@H]1[C@@H]2C(=O)N1CCN(c2ncccn2)CC1 | 0.905
3 | CCOC(=O)[C@H]1C/C=C/C[C@H](C(=O)OCC)C(=O)O[C@H]2[C@@H](OC)O[C@H](CO)[C@@H](OC(=O)Nc3ccc(OC)cc3)[C@@H]2OC1=O | 0.803
4 | O=C1O[C@@H](c2ccccc2)[C@@H](c2ccccc2)N2[C@@H](c3ccc(O)cc3)[C@]3(C(=O)Nc4ccc(C#CC5=CCCCC5)cc43)[C@@H](C(=O)N3CCN(c4ncccn4)CC3)[C@H]12 | 0.323
5 | CCCCN1CC=CC23O[C@@H]4/C=C\CCC(C)OC(=O)C4[C@H]2C(=O)N(CCCCCCO)[C@@H]3C1=O (stereo not given in full) | 0.867
6 | CCOC(=O)C[C@H]1[C@H](OC(=O)c2ccc(-c3ccccc3)cc2)[C@@H](NC(=O)c2ccc3ccccc3n2)c2cc(OCCCO)ccc2N1C(=O)c1ccccc1 | 0.618
7 | COc1ccc(NN2C(C(O)c3ccccn3)C=CC3C(=O)N(C4CCCCC4)C(=O)C32)cc1 (stereo not given) | 0.467
8 | COc1cc(OC)c(C(O)C2C=CC3C(=O)N(c4ccccc4)C(=O)C3N2Nc2ccc(C#N)cc2)cc1Br (stereo not given) | 1.17
9 | COc1ccc([Si](C)(C)[C@H]2[C@H](CCn3cc([C@H](O)c4ccccc4)nn3)O[C@@]3(C(=O)N(Cc4ccc(N5CCOC5=O)cc4)c4ccccc43)[C@@H]2C)cc1 | -0.111
10 | CCCCC(CC)C(O)C1C=CC2C(=O)N(c3ccccc3)C(=O)C2N1Nc1ccc([N+](=O)[O-])cc1 (stereo not given) | 0.848
